PubChem BioAssay AID1565 (Sanford-Burnham Center for Chemical Genomics, 2009)
Among all 290,000 compounds or so, about 3,200 (1.1%) were called active. For the sample, actives were picked, then their nearest neighbours and some compounds at random. Unmarked numbers belong to inactive results. No stated cut-off is given here; in the data, active means inhibition above about 60%; inactive means the rest. Peptide text beside a SMILES is read from it.

target: Phosphoethanolamine/phosphocholine phosphatase (Homo sapiens) (UniProt Q8TCT1); assay: PubChem AID 1565; settings: recombinant PHOSPHO1, absorbance phosphatase assay; at 13.3 µM; active compounds read high
Sequence (Q8TCT1 whole entry, looked up): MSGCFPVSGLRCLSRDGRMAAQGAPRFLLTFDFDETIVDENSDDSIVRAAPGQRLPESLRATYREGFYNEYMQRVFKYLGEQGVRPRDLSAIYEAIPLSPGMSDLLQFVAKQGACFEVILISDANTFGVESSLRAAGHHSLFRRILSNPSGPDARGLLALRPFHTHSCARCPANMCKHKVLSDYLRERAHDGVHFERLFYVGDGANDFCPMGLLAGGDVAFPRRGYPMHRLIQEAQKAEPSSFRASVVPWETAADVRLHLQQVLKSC

Row | Compound | inhibition
1 | CCn1c(COc2c(C)cccc2C)nnc1SCc1nc2ccccc2c(=O)[nH]1 | 29.2%
2 | CCOc1ccc(OCc2cccc(C(=O)N(CC)CC)c2)cc1 | -26.2%
3 | O=S(=O)(Nc1ccc2[nH]ncc2c1)c1ccccc1Cl | -129%
4 | O=C(c1ccc(CS(=O)(=O)c2ccccc2)o1)N1CCN(c2ccccc2)CC1 | 2.1%
5 | CC(C)[C@@H]1COC(c2cccc(C3=N[C@H](C(C)C)CO3)c2)=N1 | -1.7%
6 | Cc1ccc(N2CCN(c3ccc([N+](=O)[O-])cn3)CC2)c(C)c1 | 19.7%
7 | COCCCn1c(SCC(=O)Nc2ccccc2)nnc1-c1ccncc1 | -12.8%
8 | CN(C(=O)CC1C(=O)NCCN1Cc1ccc2ccccc2c1)C1CCOCC1 (stereo unspecified) | 9%
9 | COc1cccc(NC(=O)CCc2nnc3ccc(N4CCC(C)CC4)nn23)c1 | -8.3%
10 | CN(CC(=O)Nc1ccccc1C(F)(F)F)C(=O)Cc1ccccc1F | 18.7%
11 | CCCCn1c(SCC(=O)NCC2CCCO2)nc2ccc(N3CCOCC3)cc2c1=O (stereo unspecified) | -6.7%
12 | CCOC(=O)N1CCN(C(c2cccnc2)c2ccc3cccnc3c2O)CC1 (stereo unspecified) | 96.9% (active)
13 | O=C(CSc1nc(C2CC2)nc2ccccc12)Nc1cccc(O)c1 | 15.1%
14 | Cn1c(=O)c2c(nc(NCCNC(=O)c3ccco3)n2Cc2ccccc2F)n(C)c1=O | 26.1%
15 | N#CC(C#N)=CN=c1ccn(Cc2ccc(Cl)cc2Cl)cc1 | 34%
16 | CCOc1ccc(OCCSc2nc3ccccc3n2CC(=O)O)cc1 | 13.8%
17 | Cc1cccc(NC(=O)c2sc3nc(N4CCOCC4)c4c(c3c2N)CCCC4)c1 | 21.8%
18 | C/C(=C\c1ccco1)C1Nc2cccc3cccc(c23)N1 | 94% (active)
19 | COc1ccc(N(Cc2cc3cc(OC)ccc3[nH]c2=O)S(C)(=O)=O)cc1 | -2.4%
20 | OC(COc1ccc2ccccc2c1)CN1CCOCC1 (stereo unspecified) | 8%
21 | NC(=O)COc1ccc2c3c(c(=O)oc2c1)CCCCC3 | 18%
22 | Cc1ccc(-n2c(N)c(C(=O)N3CCOCC3)sc2=S)c(C)c1 | 87.8% (active)
23 | CCCCNC(=O)CSc1nc2ccc(NC(=O)CSc3nnc(COc4ccccc4C)n3C)cc2s1 | 74.2% (active)
24 | CCn1c(SCC(=O)NCc2ccco2)nnc1-c1ccc(N)cc1 | 42.7%

Row | Compound | inhibition
25 | CCc1ccc(NC(=O)CSc2nnc(-c3cnccn3)n2Cc2ccco2)cc1 | 1.3%
26 | COc1ccc(CCNC(=O)C(=O)NCC2OCCN2S(=O)(=O)c2cccs2)cc1OC (stereo unspecified) | 4.5%
27 | Cc1cccc(NC(=O)c2cccc(C(F)(F)F)c2)c1 | 66.2% (active)
28 | Fc1cccc(Cc2noc(CN3CCN(c4cnccn4)CC3)n2)c1 | 62.8% (active)
29 | COc1ccc(C2CC(=O)NC(=O)C2)cc1 | 22.9%
30 | O=[N+]([O-])c1ccc2c(c1)Nc1nc3ccccc3nc1N2 | 29.5%
31 | Cc1ccc(-n2c(Cc3cccs3)nnc2SCC(=O)OC(C)C)cc1 | 4.6%
32 | Cc1ccc(S(=O)(=O)c2nnn3c2nc(N2CCN(c4ccccn4)CC2)c2ccccc23)cc1 | 14.6%
33 | O=S(=O)(NCc1ccccc1)c1ccc(S(=O)(=O)N2CCCC2)cc1 | 3.4%
34 | O=C(/C=C/c1cccc(C(F)(F)F)c1)N1CCN(c2ccccn2)CC1 | 23.3%
35 | CC(=O)N1c2ccc(S(=O)(=O)N3CCCC(C(=O)Nc4ccc(C)cc4C)C3)cc2CC1C (stereo unspecified) | 25.4%
36 | Cc1c(S(=O)(=O)NC(C)c2ccccc2)c(=O)n(C)c(=O)n1C (stereo unspecified) | -5.4%
37 | O=C(COC(=O)/C=C/c1cccs1)NC1CCCCC1 | 51%
38 | O=C(CNC(=O)c1ccccc1)NCC(=O)OCC(=O)c1ccccc1 (HELM PEPTIDE1{[O=C(c1ccccc1)[*:2]].G.G.[O=C(CO[*:1])c1ccccc1]}$$$$V2.0) | 27.8%
39 | CN(C(=O)c1cccc([N+](=O)[O-])c1)c1ccccc1C(=O)NCc1ccccc1 | 61% (active)
40 | COc1ccc(-n2cnnc2SCC(=O)Nc2cccc([N+](=O)[O-])c2)cc1 | -3.1%
41 | Cc1ccc(CNC(=O)CN2CCN(Cc3ccc(Cl)cc3)C2=O)cc1 | 4.8%
42 | O=C(c1ccccc1)N1CCC(CC2CC(c3ccc(Cl)cc3)=NO2)(C(=O)NCC2CCCCC2)CC1 (stereo unspecified) | -1.7%
43 | CCCSc1nc2sc3c(c2c(=O)n1-c1ccc(OC)cc1)CCN(C)C3 | 31.6%
44 | CCOc1cc(N2CCOCC2)c(OCC)cc1NC(=O)COc1cccc2cccnc12 | 23.3%
45 | O=C1/C(=C/c2ccc(F)cc2)SC(=S)N1CCCC(=O)N1CCCCC1CCO (stereo unspecified) | 38.5%
46 | COc1cc(-c2n[nH]c(=S)n2Cc2ccccc2)cc(OC)c1OC | -91.1%
47 | Cc1cccnc1NC(=O)c1cccc(S(=O)(=O)N2CCN(c3ccc(F)cc3)CC2)c1 | 27%
48 | Cc1onc(-c2ccccc2)c1C(=O)NNC(=S)NC(=O)c1ccc(F)cc1 | -4.5%

Row | Compound | inhibition
49 | CCOc1ccc(C(C(=O)NCCOC)N(CCOC)C(=O)CCC(=O)Nc2ccccn2)cc1 (stereo unspecified) | 1.5%
50 | COc1ccccc1C(=O)N1C(CC(=O)Nc2ccccc2C)C(=O)NC2CCCCC21 (stereo unspecified) | 17.1%
51 | CCN1CCN(C(c2cccnc2)c2cc(Cl)c3cccnc3c2O)CC1 (stereo unspecified) | 98.8% (active)
52 | C(=C\c1ccccc1)/CSc1nnc(-c2cccnc2)n1Cc1ccco1 | 70.5% (active)
53 | COc1ccccc1CCCNC(=O)C1CCC(=O)N(CCN2CCOCC2)C1 (stereo unspecified) | 4.2%
54 | COC(=O)[C@@H]1CC(O)CN1C(=O)C12CC3CC(CC(C3)C1)C2 (stereo partly specified) | 24.2%
55 | CCCn1c(SCC(=O)N2CCc3ccccc32)nnc1-c1ccncc1 | 1.6%
56 | CCOC(=O)N1CCN(C(=O)CSc2nnc(-c3c[nH]c4ccccc34)n2CCOC)CC1 | 25.5%
57 | CC(=O)Nc1cccc(/C(C)=N/NC(=O)c2ccccc2Cl)c1 | 16.2%
58 | C=CCn1c(SCc2ccc(Cl)c(Cl)c2)nnc1C(CO)NC(=O)c1ccc(OC)cc1 (stereo unspecified) | -16.9%
59 | CC(C)(CNC(=O)c1ccc(Cl)c(S(=O)(=O)N2CCc3ccccc3C2)c1)N1CCOCC1 | 38.5%
60 | S=c1[nH]nc(CSCc2ccc(Cl)cc2Cl)n1-c1ccccc1 | 34.7%
61 | Nc1ccc(-c2nnc(-c3ccc(-c4ccccc4)cc3)o2)cc1 | 71.5% (active)
62 | O=C(Nc1ccc2ccccc2c1)/C(=C/c1cccc(Br)c1)NC(=O)c1ccco1 | -2.2%
63 | Cc1onc(C(=O)NN)c1C(=O)N1CCN(C(c2ccccc2)c2ccccc2)CC1 | -25.8%
64 | O=C(N/N=C/c1cccc(OCc2ccccc2)c1)c1ccc(Br)o1 | 41.4%
65 | Cc1cc(C)n2nc(SCC(N)=O)nc2n1 | 35.9%
66 | c1nnc2c3c4c(sc3ncn12)CCC4 | 0.9%
67 | O=C(CNC(=O)c1ccccc1)NCC(=O)OCc1ccc(Cl)cc1 | 62.3% (active)
68 | CC1(C)Cc2ccccc2/C(=C/C(=O)c2ccccc2)N1 | 24.1%
69 | Nc1nnc(SCn2nnc3ccccc3c2=O)s1 | 16.1%
70 | CCc1ccc(NC(=O)CSc2nc3ccccc3c(=O)n2CCN2CCOCC2)cc1 | 2.3%
71 | CCOC(=O)CSc1nnc(-c2ccco2)n1C | -19.7%
72 | O=Cc1c(NCCc2cccc(F)c2)c2ccccc2[nH]c1=O | 19.2%

Row | Compound | inhibition
73 | CCOc1ccccc1Nc1nnc(SCC(=O)Nc2cc(C)on2)s1 | 61.5% (active)
74 | NC(=O)C(Cc1ccccc1)NC(=O)C12CC3CC(CC(C3)C1)C2 (stereo unspecified) | 24.1%
75 | O=C(CSc1nnc(-c2c[nH]c3ccccc23)n1-c1ccc(F)cc1)NCc1ccco1 | 9.8%
76 | O=C(c1ccc(OC2CCN(Cc3ccccn3)CC2)cc1)N1CCCCCC1 | 32.8%
77 | Cc1ccccc1OCC(=O)NNC(=O)c1cc(S(=O)(=O)N(C)C)ccc1N1CCCC1 | 33.4%
78 | Cc1ccccc1Cn1c2ccccc2c2cnn(CC(=O)NCc3ccco3)c(=O)c21 | 60.8% (active)
79 | COC(=O)c1ccccc1SC1CC(=O)N(c2cccc(C)c2)C1=O (stereo unspecified) | -11.7%
80 | Cc1cc(/C=N/Nc2ccc([N+](=O)[O-])cn2)c(C)n1-c1cccc(C(=O)O)c1 | 15.9%
81 | O=C(NNS(=O)(=O)c1ccc([N+](=O)[O-])cc1)C1CCCCC1 | 61% (active)
82 | O=C(Nc1ccc(C(=O)O)cc1)/C(=C\c1ccccc1)NC(=O)c1ccc(Br)cc1 | 25%
83 | Clc1cccc(N=C2NN=C(c3ccc4c(c3)OCCO4)CS2)c1 | 78% (active)
84 | O=C(O)CSCC(=O)Nc1cccc(C(F)(F)F)c1 | 61.5% (active)
85 | CCCCCCC(=O)Nc1nc(C)c(-c2csc(Nc3cc(Cl)ccc3OC)n2)s1 | 96.2% (active)
86 | CCc1cccc(C)c1NC(=O)CSc1nnc(-c2ccco2)n1N | 22.6%
87 | COC(=O)C1=C(C)NC(=O)/C1=C/c1ccc(CNS(=O)(=O)c2ccc(C)cc2)o1 | 41.2%
88 | O=C(c1cccc(-n2cccc2)c1)N1CCN(S(=O)(=O)c2ccc(F)cc2)CC1 | -102%
89 | COC(=O)[C@@H](Cc1ccccc1)NC(=O)NCCc1ccccc1 | 34%
90 | CC(C)Cc1nnc(NC(=O)CN2C(=O)NC3(CCCCC3)C2=O)s1 | 24%
91 | COc1cc(C(=O)NCc2nnc(SCC(=O)c3ccc(Cl)cc3)o2)cc(OC)c1OC | 43.5%
92 | C=CCn1c(CNC(=O)c2ccco2)nnc1SCC(=O)c1ccc(OC)cc1 | 32.2%
93 | Cc1ccc(OCc2n[nH]c(=S)n2-c2ccccc2)cc1 | 60.9% (active)
94 | CCN(CC(=O)NCc1cccs1)C(=O)c1ccccc1F | 16.3%
95 | O=C(CSc1nnc(-c2cccs2)n1-c1ccccc1)N1CCN(C(=O)c2ccco2)CC1 | 89.7% (active)
96 | Cc1nc2sc(C(c3ccco3)N3CCOCC3)c(O)n2n1 (stereo unspecified) | -2.3%
